The results in this text go back to PubChem BioAssay.

The target of this assay is Focal adhesion kinase 1 (Homo sapiens) (UniProt Q05397). As to the kind of experiment: small-molecule microarray binders of FAK, primary screen, biochemical, 635/667 nm fluorescence, BSA, DTT (AID 1130).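 Further: composite of spot emission at 667 nm and signal to noise over triplicate slides.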 The note with it: PTK2 binding, 635 nm fluorescence, higher = more signal.
Sequence of Focal adhesion kinase 1 (Homo sapiens) (Q05397 whole entry, looked up): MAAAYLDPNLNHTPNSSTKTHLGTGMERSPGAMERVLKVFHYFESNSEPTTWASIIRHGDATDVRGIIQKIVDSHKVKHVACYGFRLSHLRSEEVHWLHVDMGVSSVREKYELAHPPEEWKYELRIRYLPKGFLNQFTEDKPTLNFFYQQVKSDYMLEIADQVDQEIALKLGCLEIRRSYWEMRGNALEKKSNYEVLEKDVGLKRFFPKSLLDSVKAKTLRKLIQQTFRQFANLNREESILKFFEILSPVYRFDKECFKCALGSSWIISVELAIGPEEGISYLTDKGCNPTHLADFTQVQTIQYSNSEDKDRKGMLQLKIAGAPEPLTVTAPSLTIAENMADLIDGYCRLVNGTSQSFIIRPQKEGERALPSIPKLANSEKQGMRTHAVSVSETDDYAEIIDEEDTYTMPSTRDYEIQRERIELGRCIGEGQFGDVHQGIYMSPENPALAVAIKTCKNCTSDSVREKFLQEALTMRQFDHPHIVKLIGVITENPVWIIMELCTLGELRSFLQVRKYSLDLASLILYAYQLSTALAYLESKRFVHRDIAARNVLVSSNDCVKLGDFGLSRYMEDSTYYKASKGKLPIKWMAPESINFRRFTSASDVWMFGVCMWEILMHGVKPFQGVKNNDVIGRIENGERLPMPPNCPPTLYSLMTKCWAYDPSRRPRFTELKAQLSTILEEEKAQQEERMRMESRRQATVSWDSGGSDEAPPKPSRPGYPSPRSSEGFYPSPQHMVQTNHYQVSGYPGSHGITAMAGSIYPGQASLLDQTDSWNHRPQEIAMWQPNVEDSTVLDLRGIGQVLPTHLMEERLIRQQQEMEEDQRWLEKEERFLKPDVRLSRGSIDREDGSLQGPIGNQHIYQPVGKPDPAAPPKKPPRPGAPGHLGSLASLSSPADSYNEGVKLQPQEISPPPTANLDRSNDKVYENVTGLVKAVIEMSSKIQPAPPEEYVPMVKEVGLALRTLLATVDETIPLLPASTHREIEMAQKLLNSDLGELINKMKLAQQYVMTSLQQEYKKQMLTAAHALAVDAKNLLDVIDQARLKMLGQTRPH
With `C[N+](C)(C)CCCCNC(=O)[C@H]1C[C@H]2C(=O)N3CCC[C@H]3C(=O)N2[C@H]1c1ccc(O)cc1`, the composite z-score is 0.446.

As for `O=S(=O)(NCCCO)c1ccc(Br)cc1`, the composite z-score came to 0.0087.

For the compound `Cc1ccc(S(=O)(=O)N2CC(C(=O)O)=CCC2c2ccccc2)cc1` (configuration not stated), the composite z-score is 0.223.

The compound `C=CCOC(=O)[C@H]1[C@@H]2C(=O)O[C@@H](c3ccccc3)[C@@H](c3ccccc3)N2[C@@H](c2ccc(OCCOC(=O)[C@@H]3C[C@@H]4C(=O)NCC(=O)N4[C@@H]3c3ccc(O)cc3)cc2)[C@]12C(=O)Nc1ccc(I)cc12` yielded a composite z-score of 2.17.

In turn, `CC(=O)NCCCC[C@@H]1NC(=O)[C@@H]2C[C@H](C(=O)NCCCCCC[N+](C)(C)C)[C@H](c3cccc(OCCO)c3)N2C1=O` yielded a composite z-score of 0.202.

`C/C=C/[C@H](CCn1cc([C@H](O)c2ccccc2)nn1)[Si](C)(C)c1ccc(OC)cc1`: the composite z-score is -0.3.

In turn, `CCCNC(=O)[C@@]1(C)c2ccccc2C(=O)N(Cc2cc(C(F)(F)F)cc(C(F)(F)F)c2)[C@H]1c1ccc(CO)cc1` came in with a composite z-score of 0.147.

For the compound `C=C(CCCC)/C(=C/C[C@H](OC(C)=O)c1ccc(CO)o1)c1cc(C(=O)OC)ccc1OC`, the composite z-score was determined as 0.0945.

On to `C=CCCN(CC#C[C@H]1Oc2ccccc2S(=O)(=O)N2CCC[C@@H]12)S(=O)(=O)c1ccc(C)cc1`, for which the composite z-score is 0.172.

On to `CN1C(=O)C2C=CC(C(O)C(c3ccccc3)c3ccccc3)N(Nc3ccccc3)C2C1=O` (configuration not stated), for which the composite z-score turned out to be 0.668.

On to `O=C1OCCC/C=C\[C@H]2OC34C=CCN(CCN5CCOCC5)C(=O)[C@H]3N(CCO)C(=O)[C@@H]4C12` (some centres not stated), for which the composite z-score is -0.3.

The compound `COCCOC(=O)N1C(=O)[C@@]2(c3cc(C#CC4(O)CCCCCC4)ccc31)[C@H](c1ccc(O)cc1)N1[C@H](c3ccccc3)[C@H](c3ccccc3)OC(=O)[C@H]1[C@@H]2C(=O)N1CCc2cc(OC)c(OC)cc2C1` yielded a composite z-score of 0.462.
